Source: PubChem (National Center for Advancing Translational Sciences (NCATS))
Rab9 prom act = qHTS Assay for Rab9 Promoter Activators. Potency, µM (titrated, usually from 9.22 µM), without a hit: at the highest dose activation, negative = inhibition, most hits filed as activators. Huh7 Rab9 promoter-luciferase reporter, luminescence, 24 h. AID 485297, 2010. 320,000 compounds, 2.8% hits; further: % of control where 0% means no effect; nearly all actives have a fitted effect of over 60% in size
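Luminescence read-out: Huh7 cells stably expressing Rab9-luciferase, treated 24 h with compound at 37 °C, then lysed with luciferase reagent for 10 min at ambient before reading.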
ELG1 DNA repair = qHTS screen for small molecules that inhibit ELG1-dependent DNA repair in human embryonic kidney (HEK293T) cells expressing luciferase-tagged ELG1. AID 504467, 2011. Potency, µM (titrated, usually from 46.1 µM), without a hit: top-dose activity change, negative = inhibition, usual class: inhibitors. 330,000 compounds, 2.3% hits. HEK293T ELG1-luciferase reporter, luminescence, 16 h; DNA damage induced by 5-fluorouridine; further: on the % scale 0 is the no-effect control and ±100 the full control effect; nearly all actives have a fitted effect of over 55% in size
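Step one: seed 2,000 cells per well. Step two: pin-transfer compound or DMSO alongside 5-fluorouridine. Step three: incubate 16 hr, 37 °C, 5% CO2. Step four: add ONE-Glo, wait 30 min, read luminescence.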
SMN2 splice up = qHTS Assay for Enhancers of SMN2 Splice Variant Expression; HEK293 SMN2-luciferase splicing reporter, luminescence, 30-36 h; Potency, µM (series often up to 46.1 µM), for inactives: at the top dose activity change, positive = activation, actives largely listed as activators; 210,000 compounds, 2.8% hits; AID 1458, 2008; further: % of control where 0% means no effect; nearly all actives have a fitted effect of over 55% in size
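HEK293 cells carry an SMN2 […]–luciferase reporter in which exon 7 inclusion puts luciferase in frame. Cells were plated 10-12 h before compound addition, then incubated 30-36 h at 37C. ONE-Glo luminescence was read; sodium butyrate at 4.5 mM final served as control.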
ELG1 genotox = qHTS screen for small molecules that induce genotoxicity in human embryonic kidney (HEK293T) cells expressing luciferase-tagged ELG1 | 330,000 compounds, 1.3% hits | HEK293T ELG1-luciferase reporter, luminescence, 16 h | Potency, µM (series often up to 46 µM), for inactives: at the top dose activity change, positive = activation, actives largely listed as activators; further: % of control where 0% means no effect; nearly all actives have a fitted effect of over 60% in size
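Quantitative HTS format in 1536-well plates. HEK293T ELG1-luciferase reporter cells receive test compound and are incubated 16 hr at 37 °C, 5% CO2; ONE-Glo added, 30 min room temperature, then luminescence read.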
NPC1 promoter act = qHTS Assay for NPC1 Promoter Activators. Huh7 NPC1 promoter luciferase reporter, 24 h. Potency, µM (doses to about 9.22 µM), for inactives: at the top dose activation, actives largely listed as activators. 320,000 compounds, 2.4% hits. AID 485313, 2010; further: % of control where 0% means no effect; nearly all actives have a fitted effect of over 60% in size
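Cells: Huh7 expressing luciferase under the NPC1 promoter, 1500/well. Seeded 2 h, compound added, incubated 24 h at 37 °C. Luciferase reagent, 10 min ambient, then luminescence.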
FLuc counter = qHTS profiling assay for firefly luciferase inhibitor/activator using purifed enzyme and Km concentrations of substrates (counterscreen for miR-21 project). Luciferin 4-monooxygenase (Photinus pyralis), P08659. purified FLuc, Km substrates, luminescence inhibition. Potency, µM (titrated, usually from 57.5 µM), inactives show at the top dose activity change, negative = inhibition, usual class: inhibitors. 360,000 compounds, 6.9% hits;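 further: plate controls were vehicle for no effect and reference inhibitor for full effect; nearly all actives have a fitted effect of over 55% in size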
Target sequence (P08659 whole entry, looked up): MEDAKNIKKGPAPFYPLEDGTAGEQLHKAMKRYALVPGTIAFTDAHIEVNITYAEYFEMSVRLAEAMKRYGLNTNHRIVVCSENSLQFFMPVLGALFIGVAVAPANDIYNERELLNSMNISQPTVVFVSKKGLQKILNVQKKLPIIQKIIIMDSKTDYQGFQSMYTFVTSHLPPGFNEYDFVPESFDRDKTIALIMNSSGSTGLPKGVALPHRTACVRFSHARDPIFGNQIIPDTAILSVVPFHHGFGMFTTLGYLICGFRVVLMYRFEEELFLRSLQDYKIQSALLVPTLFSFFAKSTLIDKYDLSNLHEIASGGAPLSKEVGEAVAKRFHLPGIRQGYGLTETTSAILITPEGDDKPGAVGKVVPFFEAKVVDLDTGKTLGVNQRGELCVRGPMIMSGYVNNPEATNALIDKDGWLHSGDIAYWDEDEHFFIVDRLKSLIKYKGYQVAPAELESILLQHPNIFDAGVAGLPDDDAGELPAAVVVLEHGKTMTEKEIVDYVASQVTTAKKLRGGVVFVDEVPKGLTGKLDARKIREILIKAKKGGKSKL
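Purified P. pyralis luciferase (10nM final) with 10uM D-luciferin and 10uM ATP (Km levels) in 50mM Tris acetate pH 7.5, 10mM Mg acetate, 0.01% Tween-20, 0.05% BSA; qHTS 6-point titration, ~60 µM downward; luminescence read.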
Starred values were filed as active, the others as inactive; [ ] = another dose, or the depositor's remark. Rows were chosen to be rich in hits. Some 9.2% of all compounds tested hit in one or more screens of this group. The call rests on the fitted dose curve; in most records, active means well fitted curve in the direction sought with a large enough effect; inconclusive means small, poorly fitted or top-dose-only effect, or another doubt; inactive means no such curve, though single readings can be large; an effect the other way counts as inactive or inconclusive. Potency means the concentration at half of the fitted maximal effect.

For Cc1cc2c3c([nH]c2cc1S(=O)(=O)N1CCC2(CC1)OCCO2)CC(C)(C)CC3=O the results were Rab9 prom act -5.1%, ELG1 DNA repair 20.6µM*, ELG1 genotox -0.2%[9.26 µM], NPC1 promoter act 0.9% and FLuc counter -12.4%.
O=C(Nc1ccc2sccc2c1)c1cccc(N2C(=O)CCC2=O)c1 was read as Rab9 prom act 3.98µM*, ELG1 DNA repair inconclusive, SMN2 splice up 18.6%, ELG1 genotox 18.3µM*, NPC1 promoter act inconclusive and FLuc counter 8.49µM*.
`CCOC(=O)c1ccccc1NC(=O)c1c(-c2ccccc2)noc1C` gave FLuc counter -17.6%.
Cc1cc(C)cc(-c2cc3c(c(-c4c(O)c(-c5cc(C)cc(C)c5)cc5c4CCCC5)c2O)CCCC3)c1 was read as SMN2 splice up 1.0%.
COc1ccc(-n2ncc3c(NCc4cccnc4)ncnc32)cc1 was read as Rab9 prom act 1µM*, ELG1 DNA repair inconclusive, ELG1 genotox inconclusive, NPC1 promoter act 1.26µM* and FLuc counter 6.75µM*.
`Cc1cc(C(=O)CSc2nc(N)cc(=O)[nH]2)c(C)n1CC1CCCO1` (stereo not given) gave ELG1 DNA repair -16.4% and ELG1 genotox -3.2%.
CC(C)[C@H](NC(=O)c1ccco1)C(=O)OCC(=O)Nc1ccccc1OC(F)F was read as Rab9 prom act 10.3%, ELG1 DNA repair -7.4%, SMN2 splice up 1.5%, ELG1 genotox 0.7%, NPC1 promoter act -1.2% and FLuc counter 3.9%.
`CCN(C(=O)C1CCN(S(=O)(=O)c2ccc3c(c2)CCCN3C(C)=O)CC1)c1cccc(C)c1` gave FLuc counter -2.8%.
For CC(Oc1ccc(Cl)cc1Cl)c1nc(-c2ccc(NC(=O)c3ccncc3)cc2)no1 (stereo not given) the results were Rab9 prom act -22.1%, ELG1 DNA repair 18.4µM*, SMN2 splice up -70.7%, ELG1 genotox -3.3%, NPC1 promoter act -29.0% and FLuc counter -3.8%.
`O=C(N/N=C/c1cc(Cl)cc([N+](=O)[O-])c1O)c1cc(-c2ccccn2)nc2ccccc12` gave Rab9 prom act -16.3%, ELG1 DNA repair inconclusive, ELG1 genotox 9.5%, NPC1 promoter act -4.8% and FLuc counter 21.3µM*.
`COc1ccccc1/C=C/C=N/NC(=O)c1cc(-c2ccc(C)o2)[nH]n1` gave Rab9 prom act -0.3%, ELG1 DNA repair inconclusive, ELG1 genotox -13.2%, NPC1 promoter act 1.0% and FLuc counter 15.1µM*.
Screening CNc1ccccc1C(C)(C)c1cc(-c2cccc(OC)c2)no1 returned Rab9 prom act -11.4%, ELG1 DNA repair 1.46µM*, SMN2 splice up -57.3%, ELG1 genotox -0.5%, NPC1 promoter act -11.7% and FLuc counter -2.8%.
Screening COc1cc(/C=C/C(=O)Nc2ccc(OC)c(S(=O)(=O)N3CCOCC3)c2)ccc1OC(F)F returned ELG1 DNA repair 10.3µM* and ELG1 genotox -13.0%.
`CC(=O)c1cccc(NC(=O)c2cc(C)nc3c2c(C)nn3-c2cccc(Cl)c2C)c1` gave FLuc counter -1.6%.
N=C(N)S/C=C\C(=O)O was read as SMN2 splice up -2.6%.
For Cc1ccc2c(CN3CC(C)CC(C)C3)cc(=O)oc2c1C (stereo not given) the results were Rab9 prom act -4.6%, ELG1 DNA repair 7.5%, ELG1 genotox -0.1%, NPC1 promoter act 1.1% and FLuc counter -14.1%.
Cc1ccccc1NC(=S)N(Cc1ccco1)C(C)c1ccccn1 (stereo not given) was read as Rab9 prom act -4.5%, ELG1 DNA repair 13.2%, SMN2 splice up -10.8%, ELG1 genotox -4.0%, NPC1 promoter act 1.3% and FLuc counter -2.6%.
CCC(=O)Nc1ccc(-c2nc3ncccc3o2)cc1C was read as SMN2 splice up inconclusive and FLuc counter -17.8%.
Cc1oc2cc3oc(=O)c(CC(=O)NCc4ccccc4)c(C)c3cc2c1C was read as SMN2 splice up 2.5% and FLuc counter -0.2%.
O=C(c1cccc(F)c1)N1CCc2ccccc2C1 was read as Rab9 prom act 17.8%, ELG1 DNA repair 0.0%, SMN2 splice up inconclusive, ELG1 genotox 11.6%, NPC1 promoter act 2.0% and FLuc counter inconclusive.
Screening CC1(C)CC(=O)C2=C(C1)Oc1nc3ccccc3cc1C2C(C#N)C#N (stereo not given) returned Rab9 prom act -17.5%, ELG1 DNA repair 23.1µM*, SMN2 splice up 4.0%, ELG1 genotox 2.9%, NPC1 promoter act -22.4% and FLuc counter inconclusive.
Screening COc1ccc(C(=O)NNC(=O)CCC(=O)Nc2cc(C)on2)cc1 returned Rab9 prom act 1.8%, ELG1 DNA repair -1.8%, SMN2 splice up 8.4%, ELG1 genotox 2.4%, NPC1 promoter act -2.3% and FLuc counter inconclusive.
c1ccc(-c2onc3cc4c(cc23)OCCO4)cc1 was read as Rab9 prom act 3.16µM*, ELG1 DNA repair inconclusive, SMN2 splice up 35.5µM*, ELG1 genotox inconclusive, NPC1 promoter act inconclusive and FLuc counter -10.4%[2.3 µM].
`CCOc1ccccc1N=Cc1c(O)c2ccccc2oc1=O` gave Rab9 prom act 9.3%, ELG1 DNA repair 6.6%, ELG1 genotox 0.9%, NPC1 promoter act 1.6% and FLuc counter inconclusive.
`CN(C)S(=O)(=O)c1nc(Cl)c2[nH]cnc2n1` gave SMN2 splice up -1.1%[9.22 µM].
Screening CCC1C/C(=C/c2ccco2)C(=O)/C(=C/c2ccco2)C1 (stereo not given) returned Rab9 prom act 3.5%, ELG1 DNA repair inconclusive, SMN2 splice up -9.3%, ELG1 genotox 6.3%, NPC1 promoter act 1.0% and FLuc counter -7.6%.
